Compound activity as filed in PubChem BioAssay.
Sampled rows, rich in hits. Any-hit rate of the full collection: about 6.8%.
T cruzi growth: T. cruzi intracellular proliferation inhibitors, primary screen, cell-based, beta-gal Tulahuen parasites, NIH3T3 host, luminescence. inhibition, % at 8.34 µM. 5.9% of 77,000 active. AID 624255, 2012. T. cruzi beta-gal in NIH3T3, GalScreen luminescence, 90 h;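 active = mean inhibition above about 93%, with at least 55% of replicates each passing it, limit read from the data, passing the limit was not always enough; inconclusive = only one of those two conditions holds; inactive = neither condition holds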
C diff HTS: C. difficile growth inhibitors, primary screen, HTS; 0.25% of 86,000 active; AID 1259249, 2017; growth activity, negative = inhibition, % at 16 µg/mL (by protocol); Clostridium difficile clinical isolate growth, OD600, 24 h; stronger effect = lower value;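 active = mean growth activity at or below -80% and every replicate also at or below -80%; inconclusive = mean at or below -80% but some replicate above -80%; inactive = mean growth activity above -80%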
Pf Dd2 inh: P. falciparum Dd2 growth inhibitors, primary screen, SYBR Green fluorescence, single dose replicates | activity change, % at 10 µM | 72 h; stronger effect = lower value | 2.3% of 94,000 active | AID 1159554, 2015; in the data active = activity change below about -80%; inconclusive = no clear call, values can overlap the other calls
Hits are given with their value; ! = not confirmed by another sample.

What do the screens show for `Cc1ccc(S(=O)(=O)N(C)C[C@@H]2OCCCC[C@H](C)Oc3ccc(N(C)C)cc3C(=O)N([C@H](C)CO)C[C@H]2C)cc1`?
T cruzi growth: inactive; C diff HTS: inactive; Pf Dd2 inh: inconclusive

What do the screens show for `O=C(C1CCC1)N1CC(=O)N2[C@H](CO)[C@H](c3ccc(C#Cc4cccc(F)c4)cc3)[C@H]2C1`?
C diff HTS: inactive; Pf Dd2 inh: inactive

How did COc1cc(CN2C[C@@H]3N[C@H](C2)C3c2ccc(-c3ccncc3)cc2)cc(OC)c1 (stereo partly specified) do in these assays?
C diff HTS: inactive; Pf Dd2 inh: -80.9

Results for C[C@@H]1CCCCO[C@H](CN(C)C(=O)NC2CCCCC2)[C@H](C)CN([C@@H](C)CO)C(=O)c2cc(NS(=O)(=O)c3ccc(F)cc3)ccc2O1 ?
T cruzi growth: inactive; C diff HTS: inactive; Pf Dd2 inh: inactive

How did COc1ccc(S(=O)(=O)N2CCCCN3[C@H](CO)[C@@H](c4ccc(C5=CCCC5)cc4)[C@@H]3C2)cc1 do in these assays?
T cruzi growth: inactive; C diff HTS: inactive; Pf Dd2 inh: inactive

How did N#C[C@H]1[C@@H](c2ccc(C3=CCCC3)cc2)[C@@H](CO)N1C(=O)C1CCC1 do in these assays?
T cruzi growth: inactive; C diff HTS: inactive; Pf Dd2 inh: inactive

What do the screens show for `C[C@H](CO)N1C[C@H](C)[C@@H](CN(C)Cc2ccc(C(F)(F)F)cc2)OCCCC[C@H](C)Oc2ccc(NC(=O)Cc3ccccc3)cc2C1=O`?
T cruzi growth: inactive; Pf Dd2 inh: -81

Results for COc1cccc(S(=O)(=O)N2CCCCN3[C@@H](CO)[C@@H](c4ccc(C5=CCCCC5)cc4)[C@@H]3C2)c1 ?
T cruzi growth: inactive; C diff HTS: inactive; Pf Dd2 inh: -84.4

Results for COc1ccc2c3c(n(C)c2c1)[C@H](CO)N(C(=O)Cc1ccccn1)CC31CCN(CC2CCCCC2)CC1 ?
C diff HTS: inactive; Pf Dd2 inh: inactive

How did CO[C@@H]1CN(C)C(=O)c2cc(NS(=O)(=O)c3cccc(C)c3)ccc2OC[C@H](C)NC[C@H]1C do in these assays?
T cruzi growth: inactive; Pf Dd2 inh: inactive

How did C[C@@H]1CN([C@@H](C)CO)C(=O)c2cc(NS(=O)(=O)c3cccs3)ccc2O[C@@H](C)CCCCO[C@H]1CN(C)C(=O)Nc1ccc(F)cc1 do in these assays?
T cruzi growth: inactive; C diff HTS: inactive; Pf Dd2 inh: -81

How did COc1cc(CN2C[C@@H]3N[C@H](C2)C3c2ccc(-c3cccc(OC)c3)cc2)cc(OC)c1 (stereo partly specified) do in these assays?
C diff HTS: inactive; Pf Dd2 inh: inactive

What do the screens show for `CC(C)CC#Cc1cnc2c(c1)C(=O)N([C@@H](C)CO)C[C@@H](C)[C@@H](CN(C)S(=O)(=O)c1ccccc1)O2`?
T cruzi growth: inactive; C diff HTS: inactive; Pf Dd2 inh: inactive

How did C[C@@H]1CN([C@@H](C)CO)C(=O)Cc2cc(NS(C)(=O)=O)ccc2O[C@H]1CN(C)CC1CCCCC1 do in these assays?
T cruzi growth: inactive; C diff HTS: inactive; Pf Dd2 inh: inactive

Results for COc1ccccc1C#Cc1ccc([C@H]2[C@@H](C#N)N(C(=O)C3CCCC3)[C@@H]2CO)cc1 ?
C diff HTS: inactive; Pf Dd2 inh: -87

Results for CCC(=O)N1CCC2(CC1)CN(Cc1cccc(Cl)c1)[C@@H](CO)c1[nH]c3cc(OC)ccc3c12 ?
C diff HTS: inactive; Pf Dd2 inh: inactive

What do the screens show for `C[C@@H]1CN([C@H](C)CO)C(=O)c2cccc(NC(=O)Nc3ccc(C(F)(F)F)cc3)c2O[C@@H]1CN(C)Cc1ccc(Cl)c(Cl)c1`?
T cruzi growth: inactive; Pf Dd2 inh: inactive

Results for C[C@H](CO)N1C[C@H](C)[C@@H](CN(C)C(=O)[C@H](C)c2ccccc2)OCc2ccccc2-c2c(n(C)c3ccccc23)C1=O ?
C diff HTS: inactive; Pf Dd2 inh: -94

Results for C[C@@H]1CN([C@H](C)CO)C(=O)c2cccc(NC(=O)C3CCCCC3)c2O[C@H]1CN(C)Cc1ccc(-c2ccccc2)cc1 ?
T cruzi growth: inactive; C diff HTS: inactive; Pf Dd2 inh: inactive

What do the screens show for `C[C@@H]1CN([C@H](C)CO)C(=O)c2cc(NC(=O)Nc3ccc4c(c3)OCO4)ccc2O[C@@H](C)CCCCO[C@H]1CN(C)Cc1ccc(Cl)c(Cl)c1`?
T cruzi growth: inactive; C diff HTS: inactive; Pf Dd2 inh: -89.1

Results for C[C@H](CO)N1C[C@H](C)[C@H](CN(C)C(=O)Nc2cccc3ccccc23)OCCCC[C@H](C)Oc2ccc(NC(=O)Cc3ccccc3)cc2C1=O ?
T cruzi growth: inactive; C diff HTS: inactive; Pf Dd2 inh: -82

What do the screens show for `CC(C)CC#Cc1ccc2c(c1)O[C@@H](CN(C)Cc1cncnc1)[C@H](C)CN([C@@H](C)CO)S2(=O)=O`?
T cruzi growth: inactive; C diff HTS: inactive; Pf Dd2 inh: inactive

What do the screens show for `C[C@H](CO)N1C[C@H](C)[C@H](CN(C)CC2CCCCC2)OCCCC[C@H](C)Oc2ccc(NC(=O)c3ccccc3)cc2C1=O`?
T cruzi growth: inactive; C diff HTS: inactive; Pf Dd2 inh: inactive

What do the screens show for `O=C(C[C@H]1C=C[C@H](NC(=O)Cc2ccccn2)[C@H](CO)O1)NCCc1ccccc1`?
C diff HTS: inactive; Pf Dd2 inh: -92.4

Results for COc1ccccc1-c1ccc2c(c1)[C@@H]1[C@@H](CCN1C(=O)C1CCCCC1)[C@@H](CO)N2 ?
T cruzi growth: inactive; C diff HTS: inactive; Pf Dd2 inh: -85

How did O=C(C[C@@H]1CC[C@H]2[C@@H](COC[C@@H](O)CN2Cc2cc(F)cc(F)c2)O1)NC1CCCC1 do in these assays?
T cruzi growth: inactive; C diff HTS: inactive; Pf Dd2 inh: inactive

What do the screens show for `O=C(C[C@H]1CC[C@@H]2[C@H](COC[C@@H](O)CN2Cc2ccccc2)O1)N[C@@H]1CCN(Cc2ccccc2)C1`?
T cruzi growth: inactive; C diff HTS: inactive; Pf Dd2 inh: inactive

What do the screens show for `C[C@H](O)C#Cc1ccc([C@@H]2[C@@H](CO)N3CCCCN(S(=O)(=O)Cc4ccccc4)C[C@@H]23)cc1`?
T cruzi growth: inactive; C diff HTS: inactive; Pf Dd2 inh: inactive

What do the screens show for `CCCC(=O)N1CC2(C1)CN(Cc1ccc(Cl)cc1)[C@H](CO)c1[nH]c3cc(OC)ccc3c12`?
C diff HTS: inactive; Pf Dd2 inh: -90

Results for C[C@@H]1CCCCO[C@H](CN(C)C(=O)NC2CCCCC2)[C@H](C)CN([C@H](C)CO)C(=O)c2cc(NS(=O)(=O)c3cccs3)ccc2O1 ?
T cruzi growth: inactive; C diff HTS: inactive; Pf Dd2 inh: -82

Results for COc1ccccc1CN1[C@@H]2CN(C(=O)C3CCC3)c3ccccc3[C@@H]2[C@@H]1CO ?
T cruzi growth: inactive; C diff HTS: inactive; Pf Dd2 inh: inactive
